BAZ2B block: inhibitors of human BAZ2B bromodomain; Q9UIF8; AlphaScreen BAZ2B-H3K14Ac peptide displacement; Potency, µM (top dose mostly 114 µM), most hits filed as inhibitors; 360,000 tested, 4.4% active; also: nearly all actives have a fitted effect of over 60% in size
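Protein-peptide AlphaScreen: BAZ2B 50 nM, b-H3K14Ac 50 nM, 1x PBS pH 7.4 + 0.01% Tween-20. Preincubation 30 min RT; cpd 30 min RT (top 110 uM); beads 20 min RT, light-protected.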
GLS inh: inhibitors of human glutaminase (GLS) | GLS enzymatic activity, qHTS titration | Potency, µM (top dose mostly 45.5 µM), usual class: inhibitors | 410,000 tested, 0.21% active
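Two-point fluorescence kinetic (t0, 30 min RT) for hKGA; glutamate detected via glutamate oxidase–HRP–Amplex Red. Substrate: 1 mM L-glutamine solution; buffer 45 mM KH2PO4, pH 8.2.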
JMJD2A Tudor: inhibitors of human JMJD2A Tudor domain; O75164; AlphaScreen JMJD2A-Tudor / H3K4me3 peptide binding; Potency, µM (top dose mostly 114 µM), usual class: inhibitors; 390,000 tested, 4.4% active; AID 504339; also: nearly all actives have a fitted effect of over 50% in size
G9a block: G9a (human) methyltransferase inhibition | AID 504332 | G9a H3K9 monomethylation, AlphaScreen, 2 h | Potency, µM (doses to about 102 µM), actives largely listed as inhibitors | 350,000 tested, 8.8% active | Q96KQ7; also: nearly all actives have a fitted effect of over 75% in size
Target sequence (Q96KQ7 913-1193 limits assumed): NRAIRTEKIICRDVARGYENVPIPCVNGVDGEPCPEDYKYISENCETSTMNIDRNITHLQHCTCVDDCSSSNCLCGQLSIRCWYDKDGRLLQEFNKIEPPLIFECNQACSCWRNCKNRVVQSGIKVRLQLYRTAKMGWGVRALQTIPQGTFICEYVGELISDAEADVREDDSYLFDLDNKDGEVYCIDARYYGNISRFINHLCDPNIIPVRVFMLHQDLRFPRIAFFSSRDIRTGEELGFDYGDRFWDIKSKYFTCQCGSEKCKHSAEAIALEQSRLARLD
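AlphaScreen read-out: biotin-H3K9 peptide (500 nM) methylation by 20 nM enzyme with 20 uM SAM, 2 h at room temperature after 15 min compound preincubation; anti-monomethyl H3K9 antibody plus donor/acceptor beads, 10 min dark.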
HP1b binding inh: blocks HP1-beta chromodomain binding to methylated histone tails. P83916. AlphaScreen HP1-beta / biotin-H3K9me3 peptide binding. Potency, µM (doses to about 114 µM), most hits filed as inhibitors. 390,000 tested, 0.56% active; also: nearly all actives have a fitted effect of over 70% in size
Target sequence (P83916 whole entry, looked up): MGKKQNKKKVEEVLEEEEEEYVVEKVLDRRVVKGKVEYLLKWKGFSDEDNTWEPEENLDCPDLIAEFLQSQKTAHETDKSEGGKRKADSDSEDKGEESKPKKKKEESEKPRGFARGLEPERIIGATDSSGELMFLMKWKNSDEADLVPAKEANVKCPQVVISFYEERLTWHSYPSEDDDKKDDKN
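AlphaScreen: HP1-beta (50 nM) preformed 30 min with biotin-H3(1-18)K9me3 peptide (50 nM) in PBS pH 7.4, 0.01% Tween-20. Compound added for 30 min at RT, then streptavidin donor/nickel chelate acceptor beads (10 ug/mL) for 30 min.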
Of the large screens only hits and unclear results are named; the others gave an inactive call; ! = a repeat was not active. Compounds with a hit are over-represented: about 10% of the library has one in this group of screens. Calls follow the shape of the dose curve; as a rule, active = well fitted curve in the direction sought with a large enough effect; inconclusive = small, poorly fitted or top-dose-only effect, or another doubt; inactive = no such curve, though single readings can be large; an effect the other way counts as inactive or inconclusive.

CN1C(=O)/C(=C\c2ccc(N3CCCCCC3)cc2)C(=O)NC1=S	BAZ2B block inconclusive, JMJD2A Tudor inconclusive, G9a block 28µM
O=C(Nc1ccc(Cl)cc1C(=O)c1ccccc1)c1ccccc1	none
CN(C)c1ccc2c(c1)N=C(c1ccco1)OP2(=S)N1CCOCC1 (centres undefined)	BAZ2B block inconclusive, JMJD2A Tudor 79µM, G9a block 14µM, HP1b binding inh 11µM
COC(=O)C1=C(c2ccc(OC)c(OC)c2)C[C@@H]2CC[C@H]1N2C(=O)N1CCCCC1	none
CCN1CCc2ccccc2C1	G9a block inconclusive
Cn1c(O)c(C2=NN(C(=O)CCl)C(c3ccccc3)C2)c(=O)n(C)c1=O (centres undefined)	JMJD2A Tudor 22.4µM, G9a block 31.6µM
Cc1ccc(-c2cc(C(F)F)n3ncc(C(=O)N4CCc5ccccc5C4)c3n2)cc1	none
CCCn1c(C(C)C)n[nH]c1=S	JMJD2A Tudor inconclusive, G9a block 35.5µM
COc1ccc(-c2csc(NC(=O)COC(=O)Cc3ccccc3)n2)cc1OC	none (no result: GLS inh, JMJD2A Tudor, HP1b binding inh)
CN1C(=O)C(=Cc2cn(CC(=O)N3CCCCC3)c3ccccc23)C(=O)N(C)C1=O	G9a block inconclusive
CC1Cc2cc3c(cc2C(c2ccc(N)cc2)=NN1)OCO3 (centres undefined)	G9a block 8.91µM (no result: BAZ2B block, GLS inh, JMJD2A Tudor, HP1b binding inh)
CCOc1ccc(C2CC(c3c(O)n(C)c(=O)n(C)c3=O)=NN2)cc1 (centres undefined)	BAZ2B block inconclusive, G9a block inconclusive
CN1C(=O)C(=Cc2ccc(Sc3ccccc3)o2)C(=O)N(C)C1=S	JMJD2A Tudor 50.1µM, HP1b binding inh inconclusive (no result: BAZ2B block, G9a block)
COc1ccccc1CN1CCCC2(CCN(C(=O)Oc3ccccc3)CC2)C1	none (no result: BAZ2B block, GLS inh, JMJD2A Tudor, HP1b binding inh)
Cc1ccc2c(=O)n(-c3cccc(Cl)c3)c(=O)[nH]c2c1	G9a block inconclusive
ClC1=C(Cl)[C@]2(Cl)[C@@H]3[C@@H]4C[C@@H]([C@H]5O[C@@H]45)[C@@H]3[C@@]1(Cl)C2(Cl)Cl	none (no result: BAZ2B block, JMJD2A Tudor, G9a block, HP1b binding inh)
C=C(C)[C@H]1CN[C@H](C(=O)O)[C@H]1CC(=O)O	JMJD2A Tudor 39.8µM, HP1b binding inh inconclusive (no result: BAZ2B block)
Cc1cc(OCC(=O)N[C@H](C(=O)O)c2ccccc2)c2c3c(c(=O)oc2c1)CCC3	JMJD2A Tudor inconclusive, G9a block 79.4µM
CC(C)n1c(/C=C\[C@@H](O)C[C@@H](O)CC(=O)O)c(-c2ccc(F)cc2)c2ccccc21	none (no result: BAZ2B block, GLS inh, JMJD2A Tudor, HP1b binding inh)
S=c1[nH]nc(-c2ccn[nH]2)n1-c1ccccc1Cl	BAZ2B block 50µM, JMJD2A Tudor 20µM, G9a block 3.2µM, HP1b binding inh inconclusive
COc1cccc(C(=O)Nc2ccc3nc(SCC(=O)N(C)c4ccccc4)sc3c2)c1	none
CCC(C(=O)N1CCC2(CC1)OCCO2)n1c2ccccc2c2nc(=O)cc(C)n21 (centres undefined)	none (no result: G9a block)
CN(C(=O)Oc1cccc2cccnc12)c1ccccc1	G9a block inconclusive
C[C@H](CO)N1C[C@H](C)[C@@H](CN(C)Cc2ccc(-c3ccccc3)cc2)Oc2c(NC(=O)c3ccncc3)cccc2C1=O	JMJD2A Tudor inconclusive (no result: BAZ2B block, G9a block)
CC(C)C[C@H]1CN([C@@H](CC(C)C)CN2CCCC2CN2C(=S)NC[C@@H]2Cc2ccc(O)cc2)C(=S)N1CC1CCCCCC1 (some centres undefined)	JMJD2A Tudor inconclusive (no result: BAZ2B block, G9a block)
[Cl][Pt+2][Cl].[NH-]C1CCCCC1[NH-] (centres undefined)	JMJD2A Tudor 79.4µM, G9a block 10µM
Cc1ccccc1-n1c(/C=C/c2c(C)[nH]c3ccccc23)nc2ccccc2c1=O	none
CCN1CCN(CC(c2ccccc2)c2ccccc2)CC1	BAZ2B block 10µM, JMJD2A Tudor 0.794µM, G9a block inconclusive, HP1b binding inh inconclusive
C=C(C)[C@H]1O[C@H]2CC[C@@]3(C)[C@@](O)(CC[C@H]4[C@@H]5OC(C)(C)[C@H]6C[C@@H]7C(=C)Cc8c(Cl)cc9[nH]c(c5c9c8[C@@]76O)[C@@]43C)[C@]23O[C@@H]3[C@H]1O	none (no result: BAZ2B block, GLS inh, JMJD2A Tudor, HP1b binding inh)
O=C1NCN(c2ccccc2)C12CCN(C(c1ccnc3ccccc13)c1nnnn1C1CCCC1)CC2 (centres undefined)	none (no result: BAZ2B block, JMJD2A Tudor, G9a block, HP1b binding inh)
CCOP(=O)(OCC)C(NC(=O)c1ccc(Cl)cc1)=C(Cl)Cl	none
CN1CCN(/N=C/c2c(O)n(Cc3ccc(F)cc3)c(=O)[nH]c2=O)CC1	G9a block 56µM
Cc1ccsc1/C=C1\C(=O)NC(=S)N(C)C1=O	BAZ2B block inconclusive, JMJD2A Tudor 89.1µM, G9a block 7.94µM
CN1C(=O)C(=Cc2ccc(Sc3ccccc3)o2)C(=O)N(C)C1=O	GLS inh 4.47µM, G9a block 8.91µM
COc1cccc(CSc2nc(-c3ccccc3OC)nc3c2Cc2c(CO)cnc(C)c2O3)c1	G9a block inconclusive
CCc1nc(SC)ncc1C(=O)Nc1ccc(Cl)cc1C(=O)c1ccccc1	none
CCCCN1C(=O)/C(=C/c2ccc(N3CCCCCC3)cc2)C(=O)NC1=S	BAZ2B block inconclusive, G9a block 18µM (no result: GLS inh, JMJD2A Tudor, HP1b binding inh)
COc1cccc(-c2nc3c(C#N)c[nH]n3c2NC2CCCCC2)c1OC	GLS inh inconclusive
COCC(=O)N1CCC2(CCCN(Cc3ccncc3)C2)CC1	none (no result: BAZ2B block, GLS inh, JMJD2A Tudor, HP1b binding inh)
Cc1cc(OC(C)C(=O)NCc2ccncc2)c2c3c(c(=O)oc2c1)CCC3 (centres undefined)	none
Cc1cc(OCC(=O)N[C@@H](Cc2ccccc2)C(=O)O)c2c3c(c(=O)oc2c1)CCC3	GLS inh inconclusive
CN1C(=O)/C(=C\c2ccc(N3CCCCC3)o2)C(=O)NC1=S	G9a block 32µM
CCN1C[C@]2(COC)CC[C@H](O)[C@@]34[C@@H]5C[C@H]6[C@@H](OC)[C@H]5[C@](O)(C[C@@H]6OC)[C@@](O)([C@@H](OC)[C@H]23)[C@@H]14	none (no result: BAZ2B block, GLS inh, JMJD2A Tudor, HP1b binding inh)
C[C@@H]1CN([C@@H](C)CO)C(=O)CCCn2nncc2CO[C@H]1CN(C)C(=O)Oc1ccccc1	none (no result: BAZ2B block, JMJD2A Tudor, G9a block, HP1b binding inh)
COc1ccc(C2=NCC(=O)N(CC(=O)NCc3ccco3)c3sc4c(c32)CCCC4)cc1OC	G9a block 16µM
CC1CC2(C)C(=CC1=O)CCC1C3CCC(C)(O)C3(C)CC3OC312 (centres undefined)	none (no result: BAZ2B block, G9a block)
O=C(O)c1ccccc1NS(=O)(=O)c1cccc(N=Nc2c(O)[nH]c(=S)[nH]c2=O)c1	G9a block 50µM
CCCCC/C=C\C/C=C\C/C=C\C/C=C\CCCC(N)=O	none (no result: BAZ2B block, GLS inh, JMJD2A Tudor, HP1b binding inh)
Cc1[nH]ccc2c1[nH]c1cc(=O)ccc12	G9a block 50.1µM
O=[N+]([O-])c1cccc2c([N+](=O)[O-])cccc12	BAZ2B block inconclusive

Screening results from PubChem BioAssay.
